Source: PubChem BioAssay (several laboratories)
The list is not random: actives were taken first. Their share in the collection is about 2.9%.
Cardio protect: protects H9c2 cardiomyocytes from peroxide injury; actives 0.63% (n = 360,000); protection from H2O2 cell death, % at 20 µM; H2O2 injury protection, ATPLite, 2 h;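 active means compounds giving at least 50% protection of heart cells from peroxide-induced death in the single-dose screen, raw or plate-pattern-corrected value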
sPLA2-III inh: Blocks human group III sPLA2 activity. actives 0.56% (n = 370,000). Q9NZ20. QFRET BODIPY PC-A2 liposome hydrolysis, fluorescence. inhibition, % at 12.2 µM;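 active means inhibition above mean plus 3 SD of compounds lying within the high and low control bounds, cut at about 19% in these data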
Rtt109 HAT inh: inhibitors of Candida albicans Rtt109/Vps75 histone acetyltransferase. purified Rtt109/Vps75, ThioGlo CoA-SH fluorescence, 4 h. inhibition, % at 34.9 µM. actives 0.16% (n = 330,000);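 active means inhibition of at least 50% in every replicate; inconclusive means best replicate reaches 50% inhibition but some replicates fall short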
Target sequence (Q5AAJ8 whole entry, looked up): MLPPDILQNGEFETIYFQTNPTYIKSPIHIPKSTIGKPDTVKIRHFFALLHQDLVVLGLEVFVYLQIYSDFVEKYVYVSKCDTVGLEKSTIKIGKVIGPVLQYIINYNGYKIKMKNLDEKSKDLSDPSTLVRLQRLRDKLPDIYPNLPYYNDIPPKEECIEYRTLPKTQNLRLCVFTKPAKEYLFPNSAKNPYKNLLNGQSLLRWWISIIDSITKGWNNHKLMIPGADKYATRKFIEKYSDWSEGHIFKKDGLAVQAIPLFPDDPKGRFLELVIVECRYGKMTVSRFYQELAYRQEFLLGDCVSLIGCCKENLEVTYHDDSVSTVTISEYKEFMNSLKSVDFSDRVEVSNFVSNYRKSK
ABHD5 PLIN5 PPI: blocks binding of human ABHD5 to perilipin-5. Q00G26+Q8WTS1. Split G. princeps luciferase complementation, luminescence, 4 h. inhibition, % at 4 µM. actives 0.78% (n = 360,000). AID 602281;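 active means inhibition above the mean inhibition across every tested compound plus 3 SD, cut at about 22% in these data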
Myeloid diff MLP: promotes myeloid progenitor differentiation; ER-HoxA9 myeloid progenitors, lysozyme-GFP differentiation, flow cytometry; calls only at 10 µM; actives 1% (n = 360,000); AID 624256;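 active means normalized GFP-positive differentiation at or above the plate's own cutoff, the solvent-only control mean plus 3 SD; inconclusive means no clear call, values can overlap the other calls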;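 further: cells exposed to compound for four days before flow analysis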
DAGLB inhibitor: diacylglycerol lipase beta (human) inhibition | Q8NCG7 | HEK293T DAGLB membrane lysate, EnzChek fluorogenic substrate | inhibition, % at 5.17 µM | actives 0.059% (n = 340,000) | AID 504411; in the data active means inhibition above about 34%
Large screens that a line does not name were inactive.

CCOC(=O)c1cc(-c2ccc(/C=C3/C(=O)N(c4ccc(C(=O)O)cc4)N=C3C)o2)ccc1Cl	Myeloid diff MLP active
Cc1cccn2c(=O)c3cc(C(=O)NC4CCCC4)c(=N)n(CCCN4CCOCC4)c3nc12	none
[O-][n+]1cccc(C(O)c2ccccc2)c1 (centres undefined)	none
CCn1cc(C(=O)OCC(=O)Nc2cccc(S(=O)(=O)N3CCOCC3)c2)c(=O)c2ccc(C)nc21	none
COc1cc(/C=N/NC(=O)c2ccncc2)ccc1OCC(=O)Nc1cccc([N+](=O)[O-])c1	none
Cc1ccc2nc(-c3ccc(F)cc3)c(Cc3cccc(F)c3)n2c1	none (no result: Cardio protect, Rtt109 HAT inh, ABHD5 PLIN5 PPI, Myeloid diff MLP, DAGLB inhibitor)
O=C(O)CN1C(=O)/C(=C\c2ccc(OC(=O)c3ccco3)cc2)SC1=S	none
Cc1ccc(S(=O)(=O)/N=C2/C=C(Sc3ncn[nH]3)C(=O)c3ccccc32)cc1	ABHD5 PLIN5 PPI 40, Myeloid diff MLP inconclusive (no result: sPLA2-III inh, Rtt109 HAT inh)
CC(C)NC1CCC(Nc2ccnc3cc(Cl)ccc23)CC1 (centres undefined)	Myeloid diff MLP active
O=c1oc2ccccc2nc1/C=C(\O)c1ccccc1	none (no result: Rtt109 HAT inh, DAGLB inhibitor)
Cc1cc(=O)[nH]c(SCC(=O)Nc2ccccc2C)n1	none
Cc1ccc(NC(=S)N/N=C2\CCCCC2C)cc1 (centres undefined)	Myeloid diff MLP active
CC(=O)Oc1ccc2c(C)cc(=O)oc2c1	Cardio protect 61
CC(=O)Nc1cccc(N/C=C(\C=O)c2nc3ccccc3o2)c1	Myeloid diff MLP active
Cc1[nH]c2ccccc2c1/C=N/Nc1ccc([N+](=O)[O-])cc1S(=O)(=O)Nc1ccc(Cl)cc1	Myeloid diff MLP active
O=C(CCSc1nc2ccccc2s1)N/N=C/c1c(O)ccc2ccccc12	Cardio protect 53.9, Myeloid diff MLP inconclusive
Cc1cnc(-c2nc3ccccc3n2C(C(=O)NC(C)(C)C)c2cc3ccccc3o2)cn1 (centres undefined)	none (no result: Cardio protect, Rtt109 HAT inh, DAGLB inhibitor)
O=C(NC1CCCCC1)c1nn2c(C(F)(F)F)cc(-c3ccco3)nc2c1Br	none
Cc1cccc(C(=O)Nc2ccc(C(=O)/C=C/c3ccncc3)cc2)c1	ABHD5 PLIN5 PPI 91
C=C1[C@@H]2CC[C@H]3[C@]4(C)[C@@H](O)CC[C@@](C)(C(=O)OC)[C@H]4C[C@H](O)[C@]3(C2)[C@H]1O	none (no result: Cardio protect, Rtt109 HAT inh, ABHD5 PLIN5 PPI, Myeloid diff MLP, DAGLB inhibitor)
Cc1ccc(C(=O)NNC(=S)NC(=O)c2ccccc2)cc1	sPLA2-III inh 35.2
COc1cc(CN2CCN(c3ccccc3F)CC2)cc(OC)c1O	none
CCc1nnc(NC(=O)CCc2ccccc2OC)s1	Myeloid diff MLP active
CCOC(=O)c1c(C)[nH]sc1=S	none
Nc1ccc2nc(-c3cccc(-c4nc5ccc(N)cc5[nH]4)n3)[nH]c2c1	Myeloid diff MLP active
CCOc1ccccc1C(=O)N[C@H](C(=O)Nc1nc2c(s1)CCCC2)C(C)C	none (no result: Rtt109 HAT inh)
Cc1nnc(SCC(=O)NC2CC2)n1-c1ccccc1	none
O=C(CN(C(=O)C1CSC(=O)C1)c1cccc(F)c1)NC1CCCC1 (centres undefined)	none
CCN1/C(=C\c2ccc3cc(C)ccc3[n+]2CC)Sc2cc(C)c(C)cc21	Rtt109 HAT inh inconclusive, Myeloid diff MLP inconclusive
COc1ccc(N2CCN(C(=O)CSc3nnc(-c4cccnc4)n3-c3ccccc3)CC2)cc1	Rtt109 HAT inh 52.8
COc1ccc(-n2nc(C(=O)NCC(=O)N3CCN(c4ccccc4F)CC3)c3ccccc3c2=O)cc1	none
Oc1c(C(c2ccc(Cl)cc2)N2CCCC2)cc(Cl)c2cccnc12 (centres undefined)	Cardio protect 72.4
CCOc1ccc(/C=C/c2[nH]c(=O)[nH]c(=O)c2[N+](=O)[O-])cc1	none
CCC1CCCCN1Cc1ccc(OC)c(OC)c1 (centres undefined)	none (no result: sPLA2-III inh)
Cn1nc(-c2ccc(Cl)cc2)c2cc(C(=O)N3CCN(c4ccccc4)CC3)sc21	none
COc1ccc(-c2nnn(CC(=O)N(CCCO)C(C(=O)NC3CCCC3)c3ccc(F)cc3)n2)cc1 (centres undefined)	none
CC1=CC(C)(C)NC(=S)N1c1ccc2ccccc2c1	none
CN1CCCN(C(=O)Cc2c(Cl)cccc2Cl)c2nc3ccccc3nc21	Myeloid diff MLP active
O=c1ccsn1Cc1ccccc1	ABHD5 PLIN5 PPI 82.1, Myeloid diff MLP inconclusive
Cc1cc(C)c(C(=O)/C=C/c2ccc(C(C)C)cc2)c(=O)[nH]1	ABHD5 PLIN5 PPI 37.0
Nc1nc2ccc(S(=O)(=O)N3CCCCC3)cc2s1	Rtt109 HAT inh 151.9
CCCCOc1ccc(C2NC(=O)NC(C)=C2C(C)=O)cc1OCC (centres undefined)	none
COc1cccc(OC)c1C(=O)Nc1ccnn1C	none (no result: sPLA2-III inh)
COc1cc(-n2c(=O)c3ccccc3n(Cc3cc(=O)n4ccccc4n3)c2=O)cc(OC)c1OC	Cardio protect 56.6
C=CC[C@@H](CC(=O)NCCO)C(=O)NC[C@H](OC(=O)[C@@H](CC=C)Cc1ccc(F)cc1)c1ccccc1	Cardio protect 70
Cn1c(=O)c2ccccc2n2c(CCl)nnc12	ABHD5 PLIN5 PPI 23, Myeloid diff MLP inconclusive
COc1ccc(Nc2nnc(SCC(=O)N(CC(C)C)C3CCS(=O)(=O)C3)s2)cc1 (centres undefined)	none (no result: Rtt109 HAT inh)
CC(=O)OCC1=C(C(=O)O)N2C(=O)C(NC(=O)CC(C)c3ccccc3)C2SC1 (centres undefined)	none
COc1cc(C(=O)CCN2CCC(c3ccccc3)C2)cc(OC)c1OC (centres undefined)	Rtt109 HAT inh 95
Cc1cc(O)ccc1Nc1nc(-c2cccs2)cs1	Myeloid diff MLP active
O=c1[nH]nc(-c2cc(-c3ccccc3)nc3ccccc23)o1	none (no result: Rtt109 HAT inh)
COc1ccc(O)c(C(=O)c2cnc3nc4ccccc4n3c2)c1	Cardio protect 61
Cc1ccc(CNC(=S)NC2CCC(C(C)(C)C)CC2)cc1 (centres undefined)	none
CCOC(=O)N1CCN(C(=O)CSc2nc3c(cnn3-c3ccc(C)cc3)c(=O)[nH]2)CC1	Cardio protect 51.2
N#C/C(=C/C1=C(N2CCOCC2)C(=C/c2ccc(Cl)cc2)/CC1)C(=O)Nc1ccccc1F	Myeloid diff MLP active
COc1cc(/C=C(/C#N)c2nc3ccccc3[nH]2)ccc1OCc1ccc(C(=O)O)o1	none
Clc1ccccc1-c1nc(N/N=C/c2cccnc2)c2ccccc2n1	Cardio protect 78
CC(=O)Nc1sc2c(c1C#N)CC(C)(C)NC2(C)C	Myeloid diff MLP active
O=C(NCCCN1CCOCC1)c1ccc(CS(=O)(=O)c2cccc(C(F)(F)F)c2)o1	none
Cc1cc(Cl)ccc1OCC(=O)N/N=C/c1ccc[nH]1	none (no result: Cardio protect, Rtt109 HAT inh, ABHD5 PLIN5 PPI, Myeloid diff MLP, DAGLB inhibitor)
O=C(N/N=C/c1cn(-c2ccccc2)nc1-c1cccnc1)c1cccnc1	Cardio protect 51.5
Cc1ccc(C(=O)N2CCC(Oc3cccnc3)CC2)c(C)c1	none (no result: Cardio protect, Rtt109 HAT inh, ABHD5 PLIN5 PPI, Myeloid diff MLP, DAGLB inhibitor)
C[C@H](NC(=O)c1nc[nH]c1C(=O)NCC(=O)OCc1ccccc1)C(=O)OCc1ccccc1	Cardio protect 77
